Screening results from PubChem BioAssay.
JMJD2A Tudor: qHTS Assay for Inhibitors of JMJD2A-Tudor Domain | Lysine-specific demethylase 4A (Homo sapiens), O75164 | AlphaScreen JMJD2A-Tudor / H3K4me3 peptide binding | Potency, µM (doses to about 114 µM), for inactives: at the highest dose activity change, negative = inhibition, hits mostly inhibitors | 4.4% of 390,000 active; note: % is set by controls: 0 for no effect and ±100 for the full control effect; nearly all actives have a fitted effect of over 50% in size
HP1b chromo inh: HTS for Inhibitors of HP1-beta Chromodomain Interactions with Methylated Histone Tails; Chromobox protein homolog 1 (Homo sapiens), P83916; AlphaScreen HP1-beta / biotin-H3K9me3 peptide binding; Potency, µM (doses to about 114 µM), without a hit: at the highest dose activity change, negative = inhibition, usual class: inhibitors; 0.56% of 390,000 active; AID 540317, 2011; note: nearly all actives have a fitted effect of over 70% in size
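Compound inhibition of the preformed complex between 50 nM HP1-beta and 50 nM biotinylated H3K9me3 peptide was read by AlphaScreen. Buffer was PBS pH 7.4 with 0.01% Tween-20. Incubations ran 30 min at room temperature, with 10 ug/mL donor/acceptor beads.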
G9a block: qHTS Assay for Inhibitors of Histone Lysine Methyltransferase G9a; 8.8% of 350,000 active; Potency, µM (doses to about 102 µM), inactives show at the highest dose activity, negative = inhibition, hits mostly inhibitors; Histone-lysine N-methyltransferase EHMT2 (Homo sapiens), Q96KQ7; AID 504332, 2011; G9a H3K9 monomethylation, AlphaScreen, 2 h; note: % is set by controls: 0 for no effect and ±100 for the full control effect; nearly all actives have a fitted effect of over 75% in size
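G9a (20 nM) was preincubated 15 min with compound, then reacted 2 h at room temperature with 500 nM biotin-H3K9 peptide and 20 µM SAM. Monomethyl-H3K9 detected by AlphaScreen using anti-H3K9me1 antibody.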
L3MBTL1 block: qHTS Assay for the Inhibitors of L3MBTL1; Lethal(3)malignant brain tumor-like protein 1 (Homo sapiens), Q9Y468; AlphaScreen L3MBTL1–H3K9me1 peptide binding; Potency, µM (series often up to 57.1 µM), without a hit: at the top dose activity, negative = inhibition, usual class: inhibitors; 0.66% of 230,000 active; AID 485360, 2010; note: % is set by controls: 0 for no effect and ±100 for the full control effect; nearly all actives have a fitted effect of over 60% in size
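Read-out is AlphaScreen signal from streptavidin donor and nickel chelate acceptor beads (10 ug/mL final each) bridging L3MBTL1 (50 nM) and biotinylated K9-monomethylated H3(1-15) peptide (75 nM), after 30 min compound exposure at room temperature.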
BAZ2B inh: qHTS Assay for Inhibitors of BAZ2B. AlphaScreen BAZ2B-H3K14Ac peptide displacement. Potency, µM (highest dose often 114 µM), for the others: at the top dose activity change, negative = inhibition, actives largely listed as inhibitors. 4.4% of 360,000 active; note: % is set by controls: 0 for no effect and ±100 for the full control effect; nearly all actives have a fitted effect of over 60% in size
Target sequence (Q9UIF8 whole entry, looked up): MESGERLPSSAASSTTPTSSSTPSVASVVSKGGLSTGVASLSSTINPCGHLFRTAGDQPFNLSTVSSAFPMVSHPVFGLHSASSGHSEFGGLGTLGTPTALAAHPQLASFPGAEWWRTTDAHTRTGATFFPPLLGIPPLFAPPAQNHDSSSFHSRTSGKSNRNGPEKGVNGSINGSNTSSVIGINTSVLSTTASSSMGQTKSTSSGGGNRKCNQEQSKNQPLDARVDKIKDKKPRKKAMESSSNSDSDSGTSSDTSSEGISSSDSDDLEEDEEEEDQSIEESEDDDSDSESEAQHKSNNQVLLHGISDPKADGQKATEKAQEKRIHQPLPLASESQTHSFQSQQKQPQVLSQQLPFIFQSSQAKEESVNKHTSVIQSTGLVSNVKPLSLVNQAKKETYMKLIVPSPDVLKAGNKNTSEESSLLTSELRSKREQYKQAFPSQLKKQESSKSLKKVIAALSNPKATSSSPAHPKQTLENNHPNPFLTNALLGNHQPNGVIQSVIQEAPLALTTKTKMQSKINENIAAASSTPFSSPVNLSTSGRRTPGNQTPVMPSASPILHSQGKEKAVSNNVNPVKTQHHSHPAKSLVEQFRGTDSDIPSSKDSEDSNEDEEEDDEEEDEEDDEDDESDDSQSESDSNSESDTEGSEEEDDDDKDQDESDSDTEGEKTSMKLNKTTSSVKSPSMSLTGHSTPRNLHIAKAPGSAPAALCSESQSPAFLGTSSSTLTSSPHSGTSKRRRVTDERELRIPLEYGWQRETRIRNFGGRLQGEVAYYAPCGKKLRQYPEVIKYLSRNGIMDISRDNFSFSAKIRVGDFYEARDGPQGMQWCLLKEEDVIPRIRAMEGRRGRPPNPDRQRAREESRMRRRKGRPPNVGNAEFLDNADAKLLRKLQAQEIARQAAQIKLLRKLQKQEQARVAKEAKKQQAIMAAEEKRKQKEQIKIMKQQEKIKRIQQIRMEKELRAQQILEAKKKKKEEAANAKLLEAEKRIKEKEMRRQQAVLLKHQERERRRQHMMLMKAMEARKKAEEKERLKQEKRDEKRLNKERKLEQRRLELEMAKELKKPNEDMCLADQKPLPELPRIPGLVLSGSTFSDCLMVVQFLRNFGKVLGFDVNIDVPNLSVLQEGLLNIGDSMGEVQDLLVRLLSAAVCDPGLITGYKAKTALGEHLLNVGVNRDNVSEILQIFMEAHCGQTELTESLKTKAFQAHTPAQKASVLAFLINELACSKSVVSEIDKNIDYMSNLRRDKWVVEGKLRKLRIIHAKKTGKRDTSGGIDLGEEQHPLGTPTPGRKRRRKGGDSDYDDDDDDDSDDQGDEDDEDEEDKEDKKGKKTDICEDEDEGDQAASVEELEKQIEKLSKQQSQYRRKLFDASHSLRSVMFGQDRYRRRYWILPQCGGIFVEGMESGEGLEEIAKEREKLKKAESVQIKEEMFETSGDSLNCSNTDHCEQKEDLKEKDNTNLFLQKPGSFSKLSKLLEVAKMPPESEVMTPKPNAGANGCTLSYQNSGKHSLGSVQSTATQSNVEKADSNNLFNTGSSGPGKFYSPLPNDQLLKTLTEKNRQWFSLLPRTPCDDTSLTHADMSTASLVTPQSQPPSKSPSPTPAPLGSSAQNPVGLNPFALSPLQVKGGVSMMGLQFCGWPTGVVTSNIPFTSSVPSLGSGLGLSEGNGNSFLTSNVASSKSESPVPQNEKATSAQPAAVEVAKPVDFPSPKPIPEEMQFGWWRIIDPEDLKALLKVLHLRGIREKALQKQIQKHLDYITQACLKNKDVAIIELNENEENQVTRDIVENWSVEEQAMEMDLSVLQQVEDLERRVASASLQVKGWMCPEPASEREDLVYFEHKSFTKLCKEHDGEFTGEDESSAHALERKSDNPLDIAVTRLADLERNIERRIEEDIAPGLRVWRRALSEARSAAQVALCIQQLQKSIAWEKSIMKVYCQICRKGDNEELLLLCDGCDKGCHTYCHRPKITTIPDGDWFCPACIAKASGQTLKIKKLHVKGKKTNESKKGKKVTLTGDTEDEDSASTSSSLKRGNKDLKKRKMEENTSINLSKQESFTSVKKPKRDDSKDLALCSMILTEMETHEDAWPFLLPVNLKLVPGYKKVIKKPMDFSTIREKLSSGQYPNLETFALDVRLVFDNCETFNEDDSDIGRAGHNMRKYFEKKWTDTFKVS
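Multi-concentration screen (max 110 uM) measuring displacement of acetylated histone H3 peptide from BAZ2B by AlphaScreen, using 50 nM protein, 50 nM peptide and 10 ug/mL streptavidin donor plus Ni-chelate acceptor beads.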
GLS inhibitor: qHTS for Inhibitors of Glutaminase (GLS); GLS enzymatic activity, qHTS titration; Potency, µM (series often up to 45.5 µM), without a hit: top-dose activity change, negative = inhibition, hits mostly inhibitors; 0.21% of 410,000 active; note: % is set by controls: 0 for no effect and ±100 for the full control effect
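Assay buffer: 45 mM KH2PO4 pH 8.2, 0.02% Tween-20. hKGA acts on L-glutamine (1 mM solution added); product glutamate is reported by an oxidase/peroxidase Amplex Red coupling, with fluorescence taken at baseline and 30 min.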
Numbers without * were called inactive; [ ] = remark or other dose. Rows were chosen to be rich in hits. Some 10% of all compounds tested hit in one or more screens of this group. Calls come from the whole dose curve; as a rule, active = well fitted curve in the direction sought with a large enough effect; inconclusive = small, poorly fitted or top-dose-only effect, or another doubt; inactive = no such curve, though single readings can be large; an effect the other way counts as inactive or inconclusive. Potency is the fitted concentration of half-maximal effect.

CCCCCCCC[n+]1c(C)n(-c2ccccc2)c2ccc(NC(C)=O)cc21 was read as JMJD2A Tudor -4%, HP1b chromo inh 33%, G9a block 40µM*, L3MBTL1 block -3%, BAZ2B inh -17% and GLS inhibitor 0%.
For C#CCOCCOCCOCCNc1nc(N2CCN(C(=O)[C@H](CCCCN)n3cc([C@@H](N)[C@H](C)CC)nn3)CC2)nc(N2CCN(C(=O)[C@H](CCCCN)n3cc([C@@H](N)CC(N)=O)nn3)CC2)n1 the results were JMJD2A Tudor -26%, HP1b chromo inh 78%, L3MBTL1 block 2% and GLS inhibitor -8%.
CCOC(=O)c1c(-c2ccc(-c3ccccc3)cc2)csc1NC(=O)CNCCN(C)C was read as JMJD2A Tudor 35µM*, HP1b chromo inh -14%[57 µM], G9a block 50µM*, BAZ2B inh inconclusive and GLS inhibitor -26%.
For O=c1[nH]c2cc([N+](=O)[O-])c(NCCO)c([N+](=O)[O-])c2[nH]1 the results were JMJD2A Tudor -3%, HP1b chromo inh 0%, G9a block inconclusive, L3MBTL1 block -7%, BAZ2B inh -35% and GLS inhibitor 5%.
`CCOc1ccccc1NC(=O)c1nnn(CC(=O)Nc2ccccc2CC)c1N` gave JMJD2A Tudor -18%, HP1b chromo inh 13%, G9a block 6%[59 µM] and GLS inhibitor -4%.
For O=C(OCC(=O)N1CCN(C(=O)COC(=O)c2ccccc2NCCO)CC1)c1ccccc1NCCO the results were JMJD2A Tudor -2%, HP1b chromo inh 41% and GLS inhibitor -8%.
`c1ccc(CNCC2COc3ccccc3O2)cc1` (configuration not stated) gave JMJD2A Tudor -3%, HP1b chromo inh 24%, G9a block 21%[59 µM], L3MBTL1 block 11%, BAZ2B inh -2% and GLS inhibitor 5%.
O=C(OCC(=O)N(Cc1ccccc1)Cc1ccccc1)c1ccccc1NCCO was read as JMJD2A Tudor 16%, HP1b chromo inh 72%, G9a block 40µM*, L3MBTL1 block 17%, BAZ2B inh 6% and GLS inhibitor 2%.
For CC(C)Cn1c(SC(C)C(=O)Nc2ccc(N3CCOCC3)cc2)nc2ccccc21 (configuration not stated) the results were JMJD2A Tudor inconclusive, HP1b chromo inh inconclusive, G9a block inconclusive, L3MBTL1 block -19%, BAZ2B inh 35µM* and GLS inhibitor 11%.
COc1cc(CN2CCc3ccccc3C2)cc([N+](=O)[O-])c1O was read as JMJD2A Tudor 22µM*, HP1b chromo inh inconclusive, G9a block 8.9µM*, L3MBTL1 block -22%, BAZ2B inh inconclusive and GLS inhibitor 17%.
Screening Fc1ccc(-c2csc(N3CCOCC3)n2)cc1 returned JMJD2A Tudor -17%, HP1b chromo inh -3%, L3MBTL1 block -2%, BAZ2B inh -23% and GLS inhibitor -5%.
For COc1ccc(Nc2nnc(-c3ccncc3)s2)cc1Cl the results were JMJD2A Tudor -13%, HP1b chromo inh 164%, G9a block 8.9µM*, BAZ2B inh -14% and GLS inhibitor 0%.
CCOC(=O)c1c(-c2ccccc2)oc2ccc(O)c(CN3CCCC3)c12 was read as JMJD2A Tudor -11%, HP1b chromo inh 10%, G9a block 45µM*, L3MBTL1 block 2% and BAZ2B inh -30%.
`COc1cc2sc(-c3ccccc3OC)c(-c3ccc(OCCN4CCCCC4)cc3)c2cc1OC` gave JMJD2A Tudor 28µM*, HP1b chromo inh inconclusive, L3MBTL1 block -13% and GLS inhibitor 8%.
`COc1ccccc1OCC(=O)Nc1ccc(N2CCCCC2)cc1` gave JMJD2A Tudor inconclusive, HP1b chromo inh -6%, G9a block 22µM*, L3MBTL1 block inconclusive, BAZ2B inh inconclusive and GLS inhibitor 60%.
For N#Cc1cc(-c2ccccc2)nn1-c1ccccc1 the results were JMJD2A Tudor 8.9µM*, HP1b chromo inh 25µM*, G9a block inconclusive, L3MBTL1 block -16%, BAZ2B inh inconclusive and GLS inhibitor -10%.
For CCOC(=O)Cc1ccc(NC(=O)NC(C)c2c(-n3cccc3)sc(C)c2C)cc1 (configuration not stated) the results were JMJD2A Tudor inconclusive, HP1b chromo inh -2%, G9a block inconclusive, BAZ2B inh inconclusive and GLS inhibitor 2%.
COc1ccc(NC(=O)CSc2nc3c(cc2C#N)CN(C)CC3)cc1 was read as JMJD2A Tudor -19%, HP1b chromo inh -3%, G9a block 11µM*, BAZ2B inh -9% and GLS inhibitor -3%.
For CCCCCCCCCCCCCC(=O)OCC(COP(=O)([O-])OCC[N+](C)(C)C)OC(=O)CCCCCCCCCCCCC (configuration not stated) the results were G9a block -11%[12.7 µM] and GLS inhibitor 5%.
Screening CCC(=O)Nc1cccc2cccnc12 returned JMJD2A Tudor 6%, HP1b chromo inh 67%, G9a block -12%[59 µM], L3MBTL1 block 9%, BAZ2B inh -5% and GLS inhibitor 4%.
CCOC(=O)c1cc2c(=O)n3ccccc3nc2n(Cc2ccco2)c1=NC(=O)c1cccc(C)c1 was read as JMJD2A Tudor 1%, HP1b chromo inh 15%, G9a block 13%[59 µM], BAZ2B inh 7% and GLS inhibitor 4%.
O=c1c(-c2ccccc2)nc2cnc(N3CCNCC3)nc2n1-c1ccccc1 was read as G9a block 1%[0.501 µM].
CC(=O)c1sc(NC(=O)C2CC(=O)N(Cc3ccco3)C2)nc1-c1ccccc1 (configuration not stated) was read as JMJD2A Tudor inconclusive, HP1b chromo inh inconclusive, G9a block 50µM*, L3MBTL1 block -21%, BAZ2B inh inconclusive and GLS inhibitor 61%.
CC(=O)Oc1cccc(N2C(=O)c3cccc4c([N+](=O)[O-])ccc(c34)C2=O)c1 was read as JMJD2A Tudor 2%, HP1b chromo inh 29%, G9a block 40µM*, L3MBTL1 block 6%, BAZ2B inh 3% and GLS inhibitor -1%.
Screening O=C(NCC1CCCO1)c1ccc2c(=O)n(CC3CCCO3)c(=S)[nH]c2c1 (configuration not stated) returned JMJD2A Tudor 7.9µM*, HP1b chromo inh 29%, G9a block inconclusive, BAZ2B inh inconclusive and GLS inhibitor 6%.
